The source of these data is PubChem BioAssay (EPA / NIEHS).

Inconclusive results are not listed. Active and inactive are the calls of the source. Rule for the calls, unless noted: active = hit-call score of the fitted dose curve at least 0.9, where 1 is the maximum; inactive = score below 0.9.

In assay [1] the target is human Vitamin D Receptor (VDR), VDR (gene 7421) (UniProt P11473). Put plainly: ATG_VDR_TRANS: Attagene TRANS-FACTORIAL HepG2 Assay for human Vitamin D Receptor (VDR) (AID 2283022; active = hit-call score of the fitted dose curve at least 0.9, where 1 is the maximum). The method in brief:
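Steps: transfect HepG2 with GAL4-UAS-driven reporter constructs; dose compounds 24 h; isolate RNA, reverse-transcribe, PCR-amplify with 6-FAM-labelled primer extension and HpaI digestion; quantify fragments by capillary electrophoresis relative to DMSO.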

A short description of assay [2]: BSK_3C_SRB: Viability Assessment in the BioMAP Diversity Plus: 3C Assay (AID 2283023).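 Note: fitted both ways against DMSO so a hit may be signal rise or drop.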 Particulars: primary human endothelial cells (HUVEC). In short, it runs like this: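 Absorbance at 560 nm of sulforhodamine B-stained (0.1%) total protein served as a cytotoxicity readout in human umbilical vein endothelial cells, 24 h after chemical treatment. Signal was fitted bidirectionally relative to DMSO.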

Read-out in assay [3]: Matrix Metallopeptidase 1 (MMP1), MMP1 (gene 4312)
Put plainly: BSK_BE3C_MMP1: BioMAP Diversity Plus: BE3C Assay for Matrix Metallopeptidase 1 (MMP1) Biomarker Activity (AID 2283024). Particulars: primary human bronchial epithelial cells; actives raise or lower the signal. In short, it runs like this: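 ELISA measurement of MMP-1 after 24 h compound exposure of primary human bronchial epithelial cells. Changes in either direction fitted relative to DMSO; parallel SRB staining checked overt cytotoxicity.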

Assay [4] is described as follows: BSK_3C_Vis: BioMAP Diversity Plus: 3C Assay for Morphology Visualization (AID 2283025).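 Note: light microscopy image of cell morphology used as background control; fitted both ways so gain or loss versus DMSO counts.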 Particulars: primary human endothelial cells (HUVEC). In short, it runs like this:
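Light-microscopy visualization of HUVEC cultures at 24 h post-treatment, with DMSO as baseline for bidirectional fitting.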

Read-out in assay [5]: Pselectin, SELP (gene 6403)
Put plainly: BSK_4H_Pselectin: BioMAP Diversity Plus: 4H Assay for Pselectin Biomarker Activity (AID 2283026). Particulars: primary human endothelial cells (HUVEC); actives raise or lower the signal. In short, it runs like this: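 ELISA of surface P-selectin on HUVEC, 24 h after dosing, with parallel SRB staining (0.1% after 10% TCA fixation, 560 nm) for overt cytotoxicity. Activity fitted in both directions relative to DMSO.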

Assay [6] is described as follows: BSK_4H_SRB: Viability Assessment in the BioMAP Diversity Plus: 4H Assay (AID 2283027).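 Note: cells exposed to compound for 24 h before staining; curves fitted both ways versus DMSO so AC50 may be loss or gain.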 Particulars: primary human endothelial cells (HUVEC). In short, it runs like this:
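Cytotoxicity readout: sulforhodamine B (0.1%) staining of total protein after 10% TCA fixation, measured at 560 nm in human umbilical vein endothelium at 24 h. DMSO set the baseline; fitting was bidirectional.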

Assay [7] in a line: BSK_BE3C_SRB: Viability Assessment in the BioMAP Diversity Plus: BE3C Assay (AID 2283028).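 Note: fitted both ways so AC50 may mark signal gain or loss versus DMSO.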 The conditions noted are these: primary human bronchial epithelial cells. In short, it runs like this:
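Cells (human bronchial epithelial, primary) are treated with chemicals, and after 24 h the parallel cultures are fixed in 10% TCA. These are then stained with 0.1% SRB and read at 560 nm. Gain or loss of signal is fitted relative to DMSO.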

Read-out in assay [8]: Thrombomodulin, THBD (gene 7056)
Briefly: BSK_3C_Thrombomodulin: BioMAP Diversity Plus: 3C Assay for Thrombomodulin Biomarker Activity (AID 2283029). The conditions noted are these: primary human endothelial cells (HUVEC); actives raise or lower the signal. The method in brief: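 ELISA measurement of thrombomodulin on HUVEC surface 24 h after chemical dosing; activity fitted in both directions relative to DMSO vehicle.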

Read-out in assay [9]: Urokinase-type plasminogen activator receptor (uPAR), PLAUR (gene 5329)
Put plainly: BSK_4H_uPAR: BioMAP Diversity Plus: 4H Assay for Urokinase-type plasminogen activator receptor (uPAR) Biomarker Activity (AID 2283030). The conditions noted are these: primary human endothelial cells (HUVEC); actives raise or lower the signal. The method in brief: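 Cell-surface uPAR ELISA signal, measured 24 h after dosing human umbilical vein endothelial cells, was analyzed with bidirectional fitting relative to DMSO. Parallel SRB staining of total protein tracked overt cytotoxicity.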

Read-out in assay [10]: Vascular endothelial growth factor receptor 2 (Homo sapiens) (UniProt P35968)
Put plainly: BSK_4H_VEGFRII: BioMAP Diversity Plus: 4H Assay for Vascular endothelial growth factor receptor 2 (VEGFR2) Biomarker Activity (AID 2283031). The conditions noted are these: primary human endothelial cells (HUVEC); actives raise or lower the signal. In short, it runs like this: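 ELISA read-out of VEGFRII in primary human umbilical vein endothelium, taken 24 h after chemical treatment. Responses are expressed relative to DMSO, with bidirectional fitting.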

Read-out in assay [11]: Vascular cell adhesion molecule 1 (VCAM1), VCAM1 (gene 7412)
Put plainly: BSK_4H_VCAM1: BioMAP Diversity Plus: 4H Assay for Vascular cell adhesion molecule 1 (VCAM1) Biomarker Activity (AID 2283033). Particulars: primary human endothelial cells (HUVEC); actives raise or lower the signal. The method in brief: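 VCAM-1 ELISA read 24 h after chemical dosing of HUVEC in the BioMAP 4H system, with gain or loss of signal fitted relative to DMSO. Parallel SRB staining (560 nm) checked overt cytotoxicity.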

Read-out in assay [12]: Interferon-gamma inducible Protein 10 (IP10), CXCL10 (gene 3627)
Briefly: BSK_BE3C_IP10: BioMAP Diversity Plus: BE3C Assay for Interferon-gamma inducible Protein 10 (IP10) Biomarker Activity (AID 2283034). The conditions noted are these: primary human bronchial epithelial cells; actives raise or lower the signal. In short, it runs like this:
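IP-10 quantified by ELISA in human primary bronchial epithelial cell cultures at 24 hours post-dosing. Gain or loss of signal fitted relative to DMSO; parallel SRB staining assessed overt cytotoxicity.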

Read-out in assay [13]: Monokine induced gamma interferon (MIG), CXCL9 (gene 4283)
Put plainly: BSK_BE3C_MIG: BioMAP Diversity Plus: BE3C Assay for Monokine induced gamma interferon (MIG) Biomarker Activity (AID 2283035). Particulars: primary human bronchial epithelial cells; actives raise or lower the signal. The method in brief:
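hu bronchial epithelial 1° cells, 24 h cpd; MIG by ELISA; bidirectional fit, DMSO = baseline.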

Read-out in assay [14]: Transforming growth factor beta 1 (TGFb1), TGFB1 (gene 7040)
Briefly: BSK_BE3C_TGFb1: BioMAP Diversity Plus: BE3C Assay for Transforming growth factor beta 1 (TGFb1) Biomarker Activity (AID 2283036). Particulars: primary human bronchial epithelial cells; actives raise or lower the signal. In short, it runs like this:
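ELISA readout of TGF-b1 from human lung bronchial epithelial primary cells, taken 24 h post-treatment. Gain or loss of signal fitted relative to DMSO baseline, with parallel SRB staining for overt cytotoxicity.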

Read-out in assay [15]: Plasminogen activator inhibitor-1 (PAI1), SERPINE1 (gene 5054)
Briefly: BSK_BE3C_PAI1: BioMAP Diversity Plus: BE3C Assay for Plasminogen activator inhibitor-1 (PAI1) Biomarker Activity (AID 2283037). Particulars: primary human bronchial epithelial cells; actives raise or lower the signal. In short, it runs like this:
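PAI-1 was measured by ELISA in human primary bronchial epithelial cultures 24 h after chemical dosing, with cytotoxicity checked by SRB total-protein staining in parallel cultures. Activity was fitted in both directions relative to DMSO.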

Read-out in assay [16]: urokinase plasminogen activator (uPA), PLAU (gene 5328)
Put plainly: BSK_BE3C_uPA: BioMAP Diversity Plus: BE3C Assay for urokinase plasminogen activator (uPA) Biomarker Activity (AID 2283038). Particulars: primary human bronchial epithelial cells; actives raise or lower the signal. The method in brief:
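Bronchial epithelial cells (human, primary); chemical 24 h; uPA by ELISA; bidirectional fit vs DMSO. SRB (0.1%, after 10% TCA fixation, 560 nm) in parallel cultures for cytotoxicity.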

Read-out in assay [17]: Urokinase-type plasminogen activator receptor (uPAR), PLAUR (gene 5329)
Put plainly: BSK_BE3C_uPAR: BioMAP Diversity Plus: BE3C Assay for Urokinase-type plasminogen activator receptor (uPAR) Biomarker Activity (AID 2283039). The conditions noted are these: primary human bronchial epithelial cells; actives raise or lower the signal. The method in brief: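 uPAR levels were measured by ELISA after 24 h compound treatment of primary human bronchial epithelial cells, fitted in both directions relative to DMSO. Parallel SRB staining served as the cytotoxicity read-out.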

Read-out in assay [18]: Interleukin-6 (IL6), IL6 (gene 3569)
Briefly: BSK_CASM3C_IL6: BioMAP Diversity Plus: CASM3C Assay for Interleukin-6 (IL6) Biomarker Activity for (AID 2283040). Particulars: primary human coronary artery smooth muscle cells; actives raise or lower the signal.

Read-out in assay [19]: Human Leukocyte Antigen - DR isotype (HLADR), HLA-DRA (gene 3122)
Briefly: BSK_BE3C_HLADR: BioMAP Diversity Plus: BE3C Assay for Human Leukocyte Antigen - DR isotype (HLADR) Biomarker Activity (AID 2283032). The conditions noted are these: primary human bronchial epithelial cells; actives raise or lower the signal. The method in brief: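 Cell-surface HLA-DR ELISA readout at 24 h after dosing in the BE3C primary human lung bronchial epithelial system; gain or loss of signal against DMSO, with parallel sulforhodamine B staining of total protein for overt cytotoxicity.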

Read-out in assay [20]: Tissue plasminogen activator (tPA), PLAT (gene 5327)
Briefly: BSK_BE3C_tPA: BioMAP Diversity Plus: BE3C Assay for Tissue plasminogen activator (tPA) Biomarker Activity (AID 2283041). The conditions noted are these: primary human bronchial epithelial cells; actives raise or lower the signal. The method in brief: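 tPA measured by ELISA 24 h after dosing human primary bronchial epithelial cells (BE3C system). Changes in either direction were fitted against DMSO. Parallel cultures were stained with SRB to flag overt cytotoxicity.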

Sequence of human Vitamin D Receptor (VDR), VDR (gene 7421) (P11473 whole entry, looked up, the tested form may be a part): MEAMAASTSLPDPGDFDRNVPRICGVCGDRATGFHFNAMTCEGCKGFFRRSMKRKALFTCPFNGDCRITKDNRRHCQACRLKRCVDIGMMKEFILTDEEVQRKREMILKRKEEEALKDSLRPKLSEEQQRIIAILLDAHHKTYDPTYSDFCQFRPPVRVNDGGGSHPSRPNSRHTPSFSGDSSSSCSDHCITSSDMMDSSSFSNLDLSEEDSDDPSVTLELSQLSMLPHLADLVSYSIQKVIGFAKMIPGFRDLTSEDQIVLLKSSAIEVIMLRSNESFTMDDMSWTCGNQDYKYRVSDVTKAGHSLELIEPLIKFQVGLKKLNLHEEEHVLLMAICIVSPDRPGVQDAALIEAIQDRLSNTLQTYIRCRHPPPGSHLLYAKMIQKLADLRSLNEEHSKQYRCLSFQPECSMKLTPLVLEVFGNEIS

On to `NC(=O)c1nc(-c2cccc(-c3cc(F)ccc3OCC(F)(F)C(F)(F)F)c2)n[nH]1`, for which the call in assay [1], in [10] and in assay [18] was inactive. The AC50 was 31.9 µM (active) in assay [2]; 36.5 µM (active) in assay [3]; 42.3 µM (active) in [4]; 30.8 µM (active) in assay [5]; 35.2 µM (active) in assay [6]; 34.5 µM (active) in assay [7]. For the same compound, the AC50 in assay [8] is 11.7 µM (active); in [9] it was 22.6 µM (active); in assay [11], 38.2 µM (active); in assay [12], 35.9 µM (active); in assay [13] it was 37.5 µM (active); in assay [14], 33 µM (active). Further, the AC50 in assay [15] was 35.1 µM (active); in [16] it was 37.7 µM (active); in assay [17] it was 35.3 µM (active).

Regarding `COc1cc(C(=O)NC2CCN(C)CC2)ccc1Nc1ncc2c(n1)N(C1CCCC1)CC(F)(F)C(=O)N2C`, the call in [1], in [8] and in assay [10] was inactive. The AC50 in [2] was 18.6 µM (active); in [3], 7.76 µM (active); in assay [4], 18.6 µM (active); in assay [5], 3.57 µM (active); in assay [6], 13.5 µM (active); in [7] it was 28.2 µM (active). For the same compound, the AC50 is 7.45 µM (active) in [9]; 21.9 µM (active) in assay [19]; 7.23 µM (active) in assay [11]; 35.5 µM (active) in [12]; 31.8 µM (active) in assay [13]; 18.5 µM (active) in assay [14]. Further, the AC50 in [15] is 18.6 µM (active); in assay [16], 12.6 µM (active); in assay [18], 8.51 µM (active); in [20] it was 10.6 µM (active).

For `O=c1[nH]sc2ccccc12`, the result in assay [1] and in [10] was inactive. Further, the AC50 was 13.8 µM (active) in assay [2]; 26 µM (active) in assay [3]; 5.31 µM (active) in assay [4]; 5.54 µM (active) in assay [5]; 20 µM (active) in assay [6]; 37.1 µM (active) in assay [7]. Further, the AC50 in [8] was 5.42 µM (active); in [9], 20 µM (active); in [19] it was 28.1 µM (active); in assay [11], 7.17 µM (active); in assay [12], 28 µM (active); in assay [13], 32.3 µM (active). For the same compound, the AC50 in [14] was 20 µM (active); in [15], 37.2 µM (active); in assay [16], 33.6 µM (active); in assay [17], 35 µM (active); in assay [18], 8.69 µM (active); in assay [20] it was 11 µM (active).

For orientation: AC50 means the midpoint of the concentration-response curve, whichever way the signal moves.
